Assay outcomes: PubChem, National Center for Advancing Translational Sciences (NCATS)
Shown are actives, neighbours in structure and some others; about 11% of the full set was active somewhere.
JMJD2A Tudor inh: blocks the human JMJD2A Tudor domain; O75164; 390,000 compounds, 4.4% hits; AlphaScreen JMJD2A-Tudor / H3K4me3 peptide binding; Potency, µM (top dose mostly 114 µM), for the others: top-dose activity change, negative = inhibition, usual class: inhibitors; further: on the % scale 0 is the no-effect control and ±100 the full control effect; nearly all actives have a fitted effect of over 50% in size
G9a block: blocks human histone lysine methyltransferase G9a | Q96KQ7 | G9a H3K9 monomethylation, AlphaScreen, 2 h | Potency, µM (titrated, usually from 102 µM), for inactives: at the top dose activity, negative = inhibition, hits mostly inhibitors | 350,000 compounds, 8.8% hits | AID 504332; further: on the % scale 0 is the no-effect control and ±100 the full control effect; nearly all actives have a fitted effect of over 75% in size
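Enzyme 20 nM + cpd, 15 min RT; add b-H3K9 pep 500 nM / SAM 20 uM; 2 h RT; anti-H3K9me1 Ab 0.5 ug/mL + SA donor / anti-rabbit acceptor beads 20 ug/mL each, 10 min; AlphaScreen read.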
BAZ2B inh: blocks human BAZ2B. Q9UIF8. AlphaScreen BAZ2B-H3K14Ac peptide displacement. Potency, µM (series often up to 114 µM), for the others: at the top dose activity change, negative = inhibition, actives largely listed as inhibitors. 360,000 compounds, 4.4% hits; further: on the % scale 0 is the no-effect control and ±100 the full control effect; nearly all actives have a fitted effect of over 60% in size
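AlphaScreen displacement of biotin-H3(5-23)K14Ac peptide (50 nM final) from BAZ2B (50 nM final) in PBS pH 7.4, 0.01% Tween-20; complex preformed 30 min RT, then compounds (top 110 uM) 30 min RT, beads 20 min dark.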
HP1b chromo inh: blocks HP1-beta chromodomain binding to methylated histone tails; AlphaScreen HP1-beta / biotin-H3K9me3 peptide binding; Potency, µM (series often up to 114 µM), inactives show at the top dose activity change, negative = inhibition, hits mostly inhibitors; 390,000 compounds, 0.56% hits; further: nearly all actives have a fitted effect of over 70% in size
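AlphaScreen: HP1-beta (50 nM) preformed 30 min with biotin-H3(1-18)K9me3 peptide (50 nM) in PBS pH 7.4, 0.01% Tween-20. Compound added for 30 min at RT, then streptavidin donor/nickel chelate acceptor beads (10 ug/mL) for 30 min.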
L3MBTL1 block: blocks human L3MBTL1; 230,000 compounds, 0.66% hits; AlphaScreen L3MBTL1–H3K9me1 peptide binding; Potency, µM (top dose mostly 57.1 µM), without a hit: top-dose activity, negative = inhibition, usual class: inhibitors; AID 485360; further: on the % scale 0 is the no-effect control and ±100 the full control effect; nearly all actives have a fitted effect of over 60% in size
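AlphaScreen proximity signal between nickel-chelate acceptor and streptavidin donor beads (final 10 ug/mL) reports binding of 50 nM L3MBTL1 to 75 nM biotin-H3 K9me1 peptide; complex incubated with compounds 30 min at room temperature; cefsulodin titration as control.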
The depositor's hits bear a star; [ ] = remark or other dose. The call rests on the fitted dose curve; in most records, active means well fitted inhibition curve with a large enough effect; inconclusive means small, poorly fitted or top-dose-only effect; inactive means no such curve, though single readings can be large or run the other way. Potency means the concentration at half of the fitted maximal effect.

For CCC(Nc1ncnc2ccc(-c3c(C)noc3C)cc12)c1ccccc1 (stereo not given) the results were JMJD2A Tudor inh -33%.
For Cc1cc(C)cc(OCCCn2ccnc2)c1 the results were JMJD2A Tudor inh -27%, BAZ2B inh inconclusive and HP1b chromo inh 27%.
Screening O=C(Cc1ccccc1)Nc1nc2ccccc2s1 returned JMJD2A Tudor inh -23%[11.4 µM], G9a block 0%[59 µM], BAZ2B inh 2%, HP1b chromo inh 51% and L3MBTL1 block 6%.
`Cc1cc(C)cc(NC(=O)Cn2cc(C(=O)c3ccncc3)c(=O)c3cc(C)c(C)cc32)c1` gave JMJD2A Tudor inh -25%, G9a block -11%[59 µM], BAZ2B inh -21% and HP1b chromo inh 21%[57 µM].
Screening O=C1C(Cl)=C(Nc2ccccc2)C(=O)c2ccccc21 returned JMJD2A Tudor inh -18%, G9a block inconclusive, BAZ2B inh inconclusive, HP1b chromo inh -2% and L3MBTL1 block -12%.
Screening Cc1ccc(N=Nc2c(O)n(CN3CCOCC3)c3ccccc23)cc1 returned JMJD2A Tudor inh -12%[57.1 µM], G9a block -5%, BAZ2B inh 3%, HP1b chromo inh -5% and L3MBTL1 block -2%.
`COC(=O)Cn1c(CN2CCc3ccccc3C2)nc2c1c(=O)n(C)c(=O)n2C` gave JMJD2A Tudor inh -15%, G9a block 50µM*, BAZ2B inh 12%, HP1b chromo inh 55% and L3MBTL1 block 3%.
`CC(=O)Nc1ccc(NC(=O)CN2C(=O)CC(c3ccco3)Sc3ccccc32)cc1` (stereo not given) gave JMJD2A Tudor inh inconclusive, G9a block -7%[59 µM], BAZ2B inh -35% and HP1b chromo inh 14%.
Screening CCn1c(SC)nnc1-c1c[nH]c2ccccc12 returned JMJD2A Tudor inh -11%, G9a block -47%, BAZ2B inh -4% and HP1b chromo inh 26%.
Screening COc1cc(OC)c(-c2nnc3n(CCc4ccccc4)c(=O)c4ccccc4n23)cc1OC returned G9a block -11%, BAZ2B inh 3% and L3MBTL1 block -9%.
Screening O=C(COCc1cc(-c2cccs2)on1)Nc1cccc(Cl)c1Cl returned JMJD2A Tudor inh 54%, G9a block 25%[59 µM], BAZ2B inh 62% and HP1b chromo inh 90%.
`COc1ccc(NC(=O)CN(C)C(=O)C(C)N2C(=O)c3ccccc3C2=O)cc1` (stereo not given) gave JMJD2A Tudor inh -12%, G9a block inconclusive, BAZ2B inh 9%, HP1b chromo inh 26% and L3MBTL1 block 2%.
O=C(CNc1ccc2ccccc2c1)N/N=C/c1ccccn1 was read as JMJD2A Tudor inh -26%, G9a block 4µM*, BAZ2B inh -16%, HP1b chromo inh 9% and L3MBTL1 block -12%.
`CCCN1CCCc2cc(CN(CCCN3CCOCC3)C(=O)Nc3ccc(OCC)cc3)ccc21` gave JMJD2A Tudor inh 28µM*, G9a block 13µM*, BAZ2B inh 40µM* and HP1b chromo inh inconclusive.
`C=CCn1c(SCc2nc3ccccc3c(=O)[nH]2)nc2ccccc2c1=O` gave JMJD2A Tudor inh -16%, G9a block 7.9µM*, BAZ2B inh 4% and HP1b chromo inh 23%.
C=CCOc1ccc(CNc2nn[nH]n2)cc1OC was read as JMJD2A Tudor inh inconclusive, G9a block -2%[59 µM], BAZ2B inh -29% and HP1b chromo inh 20%.
`O=C1CSC(c2ccc([N+](=O)[O-])cc2)N1CCN1CCCCC1` (stereo not given) gave JMJD2A Tudor inh -7%, G9a block -28%, BAZ2B inh inconclusive, HP1b chromo inh 12% and L3MBTL1 block -31%.
`CC(=O)Nc1ccc(S(=O)(=O)N/N=C/c2ccc(C)o2)cc1` gave JMJD2A Tudor inh -24%, G9a block 45µM*, BAZ2B inh inconclusive and HP1b chromo inh 1%.
For C=CCN1C(=O)/C(=C2/Sc3ccccc3N2CCCS(=O)(=O)O)SC1=S the results were JMJD2A Tudor inh 6%[11.4 µM], G9a block 40µM*, BAZ2B inh inconclusive, HP1b chromo inh inconclusive and L3MBTL1 block inconclusive.
Screening COc1cccc(CNc2ccc([N+](=O)[O-])cc2C)c1 returned JMJD2A Tudor inh -29%, BAZ2B inh -29%, HP1b chromo inh 27% and L3MBTL1 block -18%.
`O=C1C(O)=CC(=C(c2ccccc2)c2ccccc2)c2ccccc21` gave JMJD2A Tudor inh 14µM* and HP1b chromo inh 13µM*.
CC(/C=C1\SC(=S)N(C(C(=O)O)C(C)C)C1=O)=C\c1ccccc1 (stereo not given) was read as JMJD2A Tudor inh inconclusive, BAZ2B inh 25µM*, HP1b chromo inh 8% and L3MBTL1 block 12%.
Screening Nc1cc(S(=O)(=O)Nc2cc(Cl)ccc2Cl)ccc1N1CCOCC1 returned JMJD2A Tudor inh inconclusive, G9a block 11µM*, BAZ2B inh -34%, HP1b chromo inh inconclusive and L3MBTL1 block -1%.
Screening CCC1=[N+](CC(=O)c2ccc(C)cc2)CCn2cccc21 returned JMJD2A Tudor inh -32%, G9a block inconclusive, BAZ2B inh inconclusive, HP1b chromo inh -4% and L3MBTL1 block -7%.
`CCN(CC)C(=O)c1sc(NC(=O)c2cc(-c3ccc(C)s3)nc3ccccc23)c(C(=O)OC)c1C` gave JMJD2A Tudor inh 4%, G9a block 40µM*, BAZ2B inh 1%, HP1b chromo inh -11% and L3MBTL1 block 1%.
`CCCn1c(N)c(N(CCOC)C(=O)Cc2ccc(S(=O)(=O)N3CCOCC3)s2)c(=O)[nH]c1=O` gave JMJD2A Tudor inh -34%, G9a block 50µM*, BAZ2B inh 0%, HP1b chromo inh 15% and L3MBTL1 block -9%.
For CCCc1cc(=O)oc2cc(C)c3c(-c4ccccc4)coc3c12 the results were JMJD2A Tudor inh 17%, G9a block -32%[59 µM], BAZ2B inh -38% and HP1b chromo inh 3%.
CCc1nnc(NC(=O)CN2CCN(c3ccccc3OC)CC2)s1 was read as JMJD2A Tudor inh 56µM*, G9a block inconclusive, BAZ2B inh 18%, HP1b chromo inh inconclusive and L3MBTL1 block 3%.
For COc1ccc2c(Sc3ccccc3)c(C(=O)NCCc3ccc(Cl)cc3)[nH]c2c1 the results were JMJD2A Tudor inh -21%, G9a block inconclusive, BAZ2B inh -2% and HP1b chromo inh 43%.
COc1ccc2c(c1)sc(=N)n2C was read as JMJD2A Tudor inh 8%, G9a block 20µM*, BAZ2B inh -16% and HP1b chromo inh 32%.
